According to PubChem BioAssay (NCI):
The panel holds about 83,000 compounds, 20% with a hit somewhere; the sample as a whole holds those more often.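 Method: cells in 96-well plates; compound added at one concentration; 48 h incubation; percent growth measured; values under 10 scored active.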 Unmarked numbers belong to inactive results. Activity calls are given as the source filed them.

System: HL-60(TB) leukemia
Experiment: NCI-60 one-dose screen, 48 h (100 = growth as untreated, 0 = no growth, -100 = all killed)
Settings: 10 µM unless noted

Which growth does the source give for `OC(Cc1cc(CC(O)(C(F)(F)F)C(F)(F)F)nc(CC(O)(C(F)(F)F)C(F)(F)F)c1)(C(F)(F)F)C(F)(F)F` here?
Its growth is -24.5% (active).

For `O=C1CSC(=S)N1/N=C/c1ccc(Cl)s1`, which growth is on record?
The growth was 91%.

With `N#Cc1ncc(Br)c(NC2CCCCCC2)n1` as the compound, how does the growth read?
Its growth is 111%.

For `C=C1C(=O)O[C@H]2[C@H]1CC/C(COC(=O)NCc1ccc(Cn3c(=O)sn(-c4ccc(Cl)cc4)c3=O)cc1)=C\CC[C@@]1(C)O[C@@H]21`, which growth is on record?
The growth was -11.4% (active).

With `COc1cc(OC)cc(-c2ccc(-c3ccc(C(=N)N)cn3)s2)c1` as the compound, how does the growth read?
The growth was -25.4% (active).

Which growth does the source give for `O=C(O)CC1Cc2ccccc2C1C(=O)O` (stereo not given) here?
The growth was 65%.

With `Nc1n[nH]c2ccc([C@@H]3Nc4ccc5[nH]ncc5c4[C@H]4[C@H]5CCC(C5)[C@H]43)cc12` as the compound, how does the growth read?
Its growth is -41.5% (active).

`O=C(N/N=C/c1ccc(Cl)cc1)c1ccc(C(F)(F)F)nc1Nc1cccc(C(F)(F)F)c1` was tested. Which growth did it give?
The growth was -37.2% (active).

`Cc1[nH]c(C2CC(c3ccc(C(F)(F)F)c(F)c3)=NN2C)c(C)c1C(=O)NCC(F)(F)F` (stereo not given) was tested. Which growth did it give?
Its growth is 97.1%.

For `C=C1C(=O)O[C@H]2[C@H]1CC/C(CNC(=O)CCc1ccc(OC)cc1)=C\CC[C@@]1(C)O[C@@H]21`, which growth is on record?
The growth was 3.96% (active).

With `CCOC(=O)c1csc(-c2ccc(COC(=O)c3ccccc3)o2)n1` as the compound, how does the growth read?
The growth was 107%.

`N#C/C(=C\c1ccc(Cl)cc1Cl)C(=O)Nc1ncc(Cc2ccc(Cl)c(Cl)c2)s1` was tested. Which growth did it give?
The growth was 98.8%.

With `NC1=C(/C(N)=N/O)C(c2ccccc2)c2ccc3ccccc3c2O1` (stereo not given) as the compound, how does the growth read?
Its growth is -19% (active).

For `C=C[C@H]1CCC/C=C/[C@@H]2C[C@H](O)C[C@H]2[C@H](O)/C=C/C(=O)O1`, which growth is on record?
Its growth is -0.65% (active).

For `COc1ccc(S(=O)(=O)N(Cc2ccc3c(n2)C=CC(C)(C)O3)C2CCC2)cc1OC`, which growth is on record?
The growth was -13.5% (active).

How did the growth turn out when `CC1O[C@@H]2C[C@@](O)([C@H]1O)n1c3ccccc3c3c4c(c5c6ccccc6n2c5c31)C(=O)NC4=O` (stereo not given in full) was run?
Its growth is 66.6%.

Which growth does the source give for `CCn1cc(C2=C(c3cn(C)c4ncccc34)C(=O)NC2=O)c2cccnc21` here?
Its growth is 89.8%.

`O=C(/C(=C/c1ccccc1)CBr)c1ccccc1` was tested. Which growth did it give?
Its growth is 9.09% (active).

Which growth does the source give for `COc1c(C2CC(=O)Nc3c2c(C)nn3-c2nc3ccccc3[nH]2)cc2c(c1OC)OCO2` (stereo not given) here?
Its growth is 20.7%.

Which growth does the source give for `CCCCC(=O)N/N=C/c1cc(I)cc(I)c1O` here?
Its growth is 4.46% (active).

For `O=C(c1ccccc1)c1ccc(O)c2ncccc12`, which growth is on record?
Its growth is 19.8%.

With `O=C(Nc1ccc(Br)cc1F)c1cc(Br)ccc1O` as the compound, how does the growth read?
The growth was -23.7% (active).

For `COc1cc2nc(-c3ccc(C(F)(F)F)cc3)cc(OCCCN3CCCC3)c2cc1OC`, which growth is on record?
Its growth is 36.9%.

For `O=C(Cc1ccccc1)Nc1nnc(NC2CCN(c3nnc(NC(=O)Cc4ccccc4)s3)CC2)s1`, which growth is on record?
The growth was 96.7%.

How did the growth turn out when `COC(=O)[C@@]12CC=C(C)[C@]3(C[C@H](c4ccoc4)OC3=O)[C@H]1C=C[C@@H](O)[C@@]2(O)C(=O)OC` was run?
Its growth is 107%.

`C=Cc1cnc(Nc2ccc(OC)cc2)nc1NCCCNC(=O)C1CCC1` was tested. Which growth did it give?
Its growth is 14.6%.

How did the growth turn out when `C=C(CN=[N+]=[N-])[C@@H]1CC[C@]2(C)[C@H](CC[C@@H]3[C@H]4[C@H]5OC(=O)[C@@]4(CCC5(C)C)CC[C@]32C)[C@@]1(C)CCC#N` was run?
The growth was 22.7% [100 µM].

Which growth does the source give for `Oc1ccc(CCl)c2cccnc12` here?
The growth was 81%.

How did the growth turn out when `Cc1ccc(NC(=O)c2sc3nc4c(cc3c2N)C(=O)CCC4)cc1C` was run?
The growth was -10.6% (active).

For `COc1ccc(NC(=O)c2ccc(Cl)cc2Cl)cc1`, which growth is on record?
The growth was 103%.

With `CCOC(=O)c1c(-c2ccc(C)cc2)c(C#N)c(=O)n(-c2cccc(C(F)(F)F)c2)c1N` as the compound, how does the growth read?
The growth was 102%.

With `N#Cc1nc(C#N)c(Sc2ccccc2)c(Sc2ccccc2)c1Sc1ccccc1` as the compound, how does the growth read?
The growth was -37.2% (active).

With `CCSc1nnc(Nc2ccc(C(C)C)cc2)s1` as the compound, how does the growth read?
Its growth is 48.8%.

Which growth does the source give for `COc1cc(-c2nc(-c3nnc(-c4cccnc4)o3)c3ccccn23)cc(OC)c1OC` here?
Its growth is 95.7%.

For `COc1cc(-c2cc(C(=O)N3CCN(C(=O)c4ccccc4NCc4cccs4)CC3)nc3cc(-c4ccccc4)nn23)cc(OC)c1OC`, which growth is on record?
Its growth is 82.7%.

Which growth does the source give for `O=C1NC(=O)/C(=C/c2ccc(Cl)cc2Cl)N1` here?
Its growth is 97%.

With `Cn1ccnc1C(=O)/C=C/c1ccc(CC(=O)Nc2cc(C(F)(F)F)cc(C(F)(F)F)c2)cc1` as the compound, how does the growth read?
Its growth is 16.1%.

For `COc1ccc(-n2cc(COc3ccc4c5ccnc(C)c5n(CC(C)C)c4c3)nn2)cc1`, which growth is on record?
Its growth is -10.6% (active).

Which growth does the source give for `CCOC(=O)N1CCN(c2nc(Nc3cc(C)[nH]n3)c3ccccc3n2)CC1` here?
The growth was 26.3%.

With `COC(=O)c1cc(Cl)cc([N+](=O)[O-])c1O` as the compound, how does the growth read?
The growth was 18.8%.
